# Shiga inhibitor – A qHTS for Small Molecule Inhibitors of Shiga Toxin. inhibition, % at 38.7 µM. 290,000 compounds, 9.2% hits. Vero cells, Shiga toxin protein synthesis inhibition reporter; in the data active = inhibition mostly above about 28%, no sharp cut-off; inactive = mostly below about 43%; also: 0% is about no effect
# Pf growth 96h – Primary qHTS for delayed death inhibitors of the malarial parasite plastid, 96 hour incubation | P. falciparum luciferase reporter growth, 96 h | Potency, µM (doses to about 28.7 µM), for the others: at the highest dose activity change, negative = inhibition, most hits filed as inhibitors | 320,000 compounds, 6.9% hits; also: potency is read from the fitted curve at half-maximal effect; % is scaled to controls: 0 for no effect and ±100 for the full control effect
#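 Cell-based qHTS: luciferase-tagged P. falciparum in erythrocytes (2% hematocrit, 0.05% parasitemia final) incubated with compounds for 96 hours, 37 C, 5% CO2; luciferase detection reagent then added and luminescence measured.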
# CHX counter – Cycloheximide Counterscreen for Small Molecule Inhibitors of Shiga Toxin | cell reporter, cycloheximide protein synthesis inhibition counterscreen | max response, % | 300,000 compounds, 12% hits | AID 2314, 2010; in the data active = max response mostly above about 13%, no sharp cut-off; inactive = mostly below about 14%; also: read at 38.3 µM for the half of the compounds with a filed dose; 0% is about no effect
# LmPK inh – qHTS Assay for Inhibitors of Leishmania Mexicana Pyruvate Kinase (LmPK); purified LmPK, Kinase-Glo ATP luminescence, 1 h; Potency, µM (titrated, usually from 57.5 µM), for the others: top-dose activity change, negative = inhibition, most hits filed as inhibitors; 290,000 compounds, 0.37% hits; also: potency is read from the fitted curve at half-maximal effect; % is scaled to controls: 0 for no effect and ±100 for the full control effect
# Target sequence (Q27686 whole entry, looked up): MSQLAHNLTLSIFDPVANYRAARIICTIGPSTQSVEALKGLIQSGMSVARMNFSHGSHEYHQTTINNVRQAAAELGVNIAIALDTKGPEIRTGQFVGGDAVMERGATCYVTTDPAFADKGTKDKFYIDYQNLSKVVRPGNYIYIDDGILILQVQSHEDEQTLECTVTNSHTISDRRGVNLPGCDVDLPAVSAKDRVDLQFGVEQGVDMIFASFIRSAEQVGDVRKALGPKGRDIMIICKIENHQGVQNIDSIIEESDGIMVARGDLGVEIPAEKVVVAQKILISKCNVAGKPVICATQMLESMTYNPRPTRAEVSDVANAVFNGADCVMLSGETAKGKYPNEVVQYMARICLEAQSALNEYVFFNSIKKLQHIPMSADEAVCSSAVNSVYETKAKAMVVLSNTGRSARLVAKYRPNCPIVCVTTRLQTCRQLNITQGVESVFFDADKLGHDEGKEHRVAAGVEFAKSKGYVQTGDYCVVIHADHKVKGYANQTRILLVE
#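 Pyruvate kinase activity monitored as ATP production (luciferase luminescence). Conditions: 0.1 nM enzyme, 0.5 mM PEP, 0.1 mM ADP, 1 h, RT; normalized against uninhibited and no-enzyme wells.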
# Pf growth 48h – Primary qHTS for delayed death inhibitors of the malarial parasite plastid, 48 hour incubation. P. falciparum luciferase growth in erythrocytes, 48 h. Potency, µM (doses to about 28.7 µM), inactives show at the highest dose activity change, negative = inhibition, most hits filed as inhibitors. 310,000 compounds, 5.9% hits. AID 504832, 2011; also: potency is read from the fitted curve at half-maximal effect; % is scaled to controls: 0 for no effect and ±100 for the full control effect
#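 Luciferase-expressing P. falciparum in infected erythrocytes (2% hematocrit, 0.1% parasitemia final) in RPMI 1640/0.5% Albumax were exposed to compound for 48 hours at 37 C, 5% CO2; growth read as luminescence.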
# * marks the source's active call; other numbers are inactive results; ? = inconclusive; / = no result given; [ ] = another dose, or the depositor's remark. Rows were chosen to be rich in hits. Some 22% of all compounds tested hit in one or more screens of this group. Unless noted, calls follow the shape of the dose curve; as a rule, active = well fitted inhibition curve with a large enough effect; inconclusive = small, poorly fitted or top-dose-only effect, or another doubt; inactive = no such curve, though single readings can be large or run the other way.
SMILES,Shiga inhibitor,Pf growth 96h,CHX counter,LmPK inh,Pf growth 48h
CCOC(=O)C1CCCN(C(=O)CSc2ccccc2)C1 (stereo not given),64*,51%,43*,-4%,14%
COc1ccc(NC(=O)C2CCN(S(=O)(=O)c3ccc(N4CCCC4=O)cc3)CC2)cc1OC,-2,13µM*,2,8%,?
Cn1cc(S(=O)(=O)Nc2ccc3c(c2)OCCO3)cn1,103*,?,44*,-4%,146%
CN(C)c1ccnc(N(Cc2ccccc2)Cc2ccccc2)c1C#N,50*,/,29*,13%,?
COc1ccc(OC)c(NC(=O)CC2C(=O)NCCN2C(=O)c2ccccc2)c1 (stereo not given),-4,?,-5,0%,19%
c1ccc(-c2nnc(N3CCN(c4ccccn4)CC3)c3ccccc23)cc1,-2,/,8,4%,7.4µM*
CC(C)Cn1c(SCC(=O)c2ccc(Cl)s2)nnc1-c1ccco1,72,12µM*,33*,0%,/
COc1ccc(S(=O)(=O)N2CCOCC2)cc1NC(=O)CSc1nnc2ccccn12,-7,-2%,-3,4%,1%
CCOc1ccc(Nc2cc(C)nc3c(C)cccc23)cc1,11,-22%,-1,2%,?
N#C/C(=C\c1c(N2CCN(c3ccccc3)CC2)nc2ccccn2c1=O)C(N)=O,50*,?,28*,1%,19%
O=C1/C(=C/Nc2ccc3c(c2)OCO3)CCc2ccccc21,6,-97%,15,13µM*,/
COc1ccc(N=C2SC(CC(=O)Nc3ccccc3F)C(=O)N2Cc2ccco2)cc1 (stereo not given),20,?,21*,4%,?
Cc1ccc2cc(C)c(N3CCN(c4ccccn4)CC3)nc2c1,51*,/,28,-4%,-9%
Cc1cc(C)nc(-n2nc(C)cc2NC(=O)CN2CCCC2)n1,-8,?,11,1%,?
COc1ccccc1Cn1c(=S)[nH]c2cc(C(=O)NCCCN3CCOCC3)ccc2c1=O,-4,16%,-2,-2%,?
NC(=O)NC(=O)COC(=O)/C=C/c1cccs1,1,0%,0,-8%,-6%
CCCC(=O)n1nc(-c2ccc(C)cc2)nc1NCc1ccco1,76*,19%,32*,-4%,126%
O=C(Nc1ccc2[nH]ncc2c1)c1ccccc1Cl,22,?,16*,-1%,130%
O=C(O)c1ccc(N/N=C/c2cccc3nccnc23)cc1,45*,134%,27*,-9%,153%
CCOC(=O)c1c(C)oc2c1cc(NS(=O)(=O)c1ccc(C(=O)O)cc1)c1ccccc12,15,-4%,0,-3%,14%
COc1cccc(-c2nnc3sc(-c4ccccn4)nn23)c1,26,?,3,3%,-18%
O=C(Nc1cccc(Cl)c1)Nc1ccccc1C(=O)NCc1ccco1,55*,?,32*,-21%,/
O=C1/C(=C/c2ccc(O)c(O)c2)Oc2ccccc21,77*,/,35*,/,/
CCC[C@@H]1CCCO[C@@](C(=O)NCc2ccccn2)(C(F)(F)F)C1,14,/,-4,/,/
COc1cc(/C=N/Nc2nn3cnnc3c3ccccc23)ccc1O,-2,?,2,7.9µM*,?
SMILES,Shiga inhibitor,Pf growth 96h,CHX counter,LmPK inh,Pf growth 48h
CCN(C1CCCCC1)S(=O)(=O)CCNC(=O)c1ccccc1,/,7%,/,/,?
CCOC(=O)CCn1nc(-c2ccc(Cl)cc2)cc1N,29,133%,20*,-1%,/
O=C(C[n+]1cc(Br)cc2ccccc21)c1ccc(Cl)cc1,-6,13µM*,-1,0%,?
COc1ccc(/C(C)=N/NC(=O)C(NC(=O)c2ccccc2)c2n[nH]c(=O)c3ccccc23)c(OC)c1 (stereo not given),-7,-28%,-1,0%,?
Cc1ccc(NC(=O)c2cccc(C(F)(F)F)c2)cc1NC(=O)c1[nH]cnc1C(N)=O,/,27%,/,/,31%
COc1ccc2[nH]c(=O)c(CN(CCO)S(=O)(=O)c3c(C)ccc4nsnc34)cc2c1,20,/,1,-2%,5%
OCC1CCCN(C(=S)Nc2ccc(OC(F)F)cc2)C1 (stereo not given),63*,66%,26*,1%,62%

# Screens (PubChem)
